# About 79,000 compounds went through this panel and 15% of them were active in at least one assay; those are over-represented in the sample as a whole. Values without a mark were called inactive. Activity calls are given as the source filed them. No stated cut-off is given here; in the data, active means growth inhibition above about 70%; inactive means the rest. Where a SMILES comes first, the peptide text is derived from it. The star is where a group is joined. Myristoyl = CCCCCCCCCCCCCC(=O)*
# Experiment: NCI Yeast Anticancer Drug Screen. Data for the rad50 strain (AID 155);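 further: 0% = growth of vehicle-only cultures of the same strain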
# Settings: S. cerevisiae rad50 strain growth inhibition; at 50.0 µM; stronger effect = higher value
# Procedure, shortened: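 Yeast carrying a defined DNA repair defect were exposed to test compounds, and growth was compared with vehicle-treated controls to give percent inhibition.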
row,SMILES,growth inhibition
1,COc1ccc(-c2cc(O)cc(C)c2N)c(OC)c1OC,17.1%
2,CCCOc1ncnc2nc[nH]c12,7.3%
3,CCCCCCCCCCCCCC(=O)NCC(=O)NC(CO)C(=O)NC(CO)C(=O)NC(CCCCN)C(=O)NC(CO)C(=O)NC(CCCCN)C(=O)N1CCCC1C(=O)NC(CCCCN)C(=O)NC(CC(=O)O)C(N)=O (stereo not given) (Myristoyl-GSSKSKPKD-NH2; configuration not given here),7.25%
4,CS(=O)(=O)Nc1ccc(C(=O)CCN2CCCCCC2)cc1,-4.35%
5,CC(C)(C)[C@@H]1NC(=O)CN1C(=O)OCc1ccccc1,-22.1%
6,CC(C)(C)c1ccc(C(O)(c2ccc(C(C)(C)C)cc2)c2ccc(C(C)(C)C)cc2)cc1,12.8%
7,Clc1cccc(-c2nc3cccc4c3n2Cc2ncccc2-4)c1,-47.8%
8,CC(=N\N=C(N)N)/C(N=Nc1ccc(S(N)(=O)=O)cc1)=N\N=C(N)N,-0.75%
9,O=C(O)c1ccccn1,-37.6%
10,O=C1C=C(Nc2ccc(Cl)cc2Cl)c2ccccc2C1=O,30.2%
11,CC(O)/C=C/C(CCC(C)CO)C(C)C (stereo not given),-17%
12,Cc1ccc(S(=O)(=O)OCC2CC=CCC2COC(=O)c2ccc([N+](=O)[O-])cc2)cc1 (stereo not given),33.5%
13,C1=CC(c2ccccc2)=C(c2ccccc2)C(c2ccccc2)C(c2ccccc2)=C1 (stereo not given),18.2%
14,COc1ccc(-c2cc(N)c3c(c2O)C(=O)c2c(N)ccc(O)c2C3=O)cc1,13.3%
15,NC(=O)c1cc(OCc2ccccc2)nc2nc(Cl)nc(N)c12,-5.05%
16,O=c1cc(-c2ccccc2)c2ccccc2[nH]1,2.15%
17,CCC(/C=C/c1ccccc1)=N\NC(=O)c1ccc(Cl)cc1,16.2%
18,CC(C)C1OC2(C)OC(=N)C1(C#N)C(C#N)(C#N)C2C (stereo not given),-0.75%
19,O=[N+]([O-])c1ccc(-c2noc(-c3ccccc3)c2C2=NCCN2)cc1,-9.85%
20,O=c1[nH]nc(Cc2ccccc2)n1/N=C/c1cccnc1,28.8%

row,SMILES,growth inhibition
1,COc1ccc(NC2=CC(=O)c3ccccc3C2=O)cc1,0.4%
2,CSc1ccc(NC(=O)c2ccc([N+](=O)[O-])cc2)cc1,-1.1%
3,CCCCCCCCCCCCCCCCCC(=O)OCC(CO)OC(=O)CCCCCCCCCCCCCCCCC (stereo not given),4.45%
4,CC1=CCCC(C)(C)C1/C=C/C(=O)O (stereo not given),8.45%
5,O=C(/C=N/O)Nc1cccc(Cl)c1I,18.4%
6,CCC(CCN(C)C)(OC(C)=O)c1ccccc1 (stereo not given),10.4%
7,CC(=O)OCC1OC(c2ccccc2)C/C(=N/O)C1OC(C)=O (stereo not given),90.8% (active)
8,CCCS(=O)(=O)CCC(=O)c1ccccc1,-4%
9,CCC(CC)COC(=O)c1ccccc1C(=O)OCC(CC)CC,-18.9%
10,O=C1C2=C(c3ccccc31)C(c1ccccc1Cl)N1C(=O)CCSC1=N2 (stereo not given),2.9%
11,Cc1ccc(-c2cc(-c3cc(-c4ccc(C)cc4)nc(N)n3)nc(N)n2)cc1,3.7%
12,Cc1cc(Cc2ccc3c(c2)OCO3)ccc1OCC(=O)O,15.1%
13,COc1cc(C2C(C(=O)Nc3ccccc3C)=C(C)NC(C)=C2C(=O)Nc2ccccc2C)ccc1O,-27.1%
14,CC(=O)OC/C=C(\C)CC(/C=C(C)/C=C/C1=C(C)CCCC1(C)C)S(=O)(=O)c1ccccc1 (stereo not given),35.5%
15,COc1cc2c(c(O)c1C)C(=O)CC(c1ccccc1)O2 (stereo not given),15.4%
16,c1ccc(C(c2cccc3c2ccc2ccccc23)C(c2ccccc2)c2cccc3c2ccc2ccccc23)cc1 (stereo not given),4.75%
17,COc1c2ccoc2cc2oc(=O)ccc12,10%
18,O=C(O)c1ccc(O)c(C(=O)O)c1,12%
19,CS(=O)(=O)Oc1ccccc1OS(C)(=O)=O,7.95%
20,c1ccc2c(c1)Cc1ccc3ccccc3c1-2,56%

# Reference: PubChem BioAssay (NCI)
